Compound activity from PubChem BioAssay.
Rows were chosen to be rich in hits. Some 2.1% of all compounds tested hit in one or more screens of this group.
COUP-TFII inh: NR2F2 transcriptional activity inhibitors, primary screen, cell-based, luciferase reporter, HEK293T, luminescence. COUP transcription factor 2 (Homo sapiens), P24468. HEK293T NGFI-A luciferase reporter. inhibition, % at 8.6 µM. 0.7% of 370,000 active. AID 686940, 2013;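 active = inhibition above a per-plate cutoff, mean inhibition of test wells between control levels plus 3 SD, cut at about 38% in these data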;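 also: cells cotransfected with COUP-TFII expression vector driving the NGFI-A reporter; 0% = median of COUP-TF2 test wells and 100% = reporter-only cells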
Gli-Sufu antag: Gli-Sufu pathway antagonists, primary screen, luciferase luminescence, Sufu-KO-LIGHT cells, uHTS; 0.74% of 340,000 active; Sufu-KO-LIGHT fibroblasts, Gli luciferase reporter luminescence; AID 588413, 2011; inhibition, % at 5 µM;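 active = inhibition above about 55%, limit read from the data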;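 also: 0% = DMSO-treated cells and 100% = wells with medium but no cells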
GalR3 antag: GalR3 antagonists in HEK293 cells, primary screen, cell-based, fluorescence readout | HEK293 GalR3-CNG cAMP membrane potential fluorescence; galR3 body fused to GalR1 C-terminus | inhibition, % at 3 µM | 0.44% of 360,000 active;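 active = inhibition above the screen-wide average plus 3 SD, cut at about 13% in these data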;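 also: forskolin and galanin both at EC90 stimulate the cells; cAMP rise reported by CNG channel membrane potential dye signal; 0% = forskolin plus galanin with DMSO and 100% = forskolin alone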
Target sequence (O60755 1-299 limits assumed): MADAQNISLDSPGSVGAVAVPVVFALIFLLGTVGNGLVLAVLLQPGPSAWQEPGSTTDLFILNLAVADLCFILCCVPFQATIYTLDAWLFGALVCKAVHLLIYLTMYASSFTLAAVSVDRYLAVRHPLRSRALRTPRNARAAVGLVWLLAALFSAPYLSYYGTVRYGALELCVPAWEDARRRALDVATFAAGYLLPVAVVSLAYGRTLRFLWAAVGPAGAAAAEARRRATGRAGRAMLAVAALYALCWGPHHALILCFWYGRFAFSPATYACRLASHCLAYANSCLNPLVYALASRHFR
aDG glyco up: activators of alpha-DG glycosylation, primary screen, uHTS, Pro5-aDG cells, AlphaScreen | alpha-DG glycosylation AlphaScreen (IIH6); 0% Pro5, 100% B10-LARGE cell signal | activation, % at 10 µM | 0.22% of 360,000 active | AID 624168, 2012;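 active = activation of at least 8% versus controls, or a plate z-score of at least 8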;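 also: Pro5 are CHO cells carrying HIG-tagged alpha-DG that lacks glycosylation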
Env fusion inh: inhibitors of HIV-1 Env-driven cell-cell fusion, primary screen, HeLa-JRFL effector, CEM21 target cells, luciferase. inhibition, % at 12.3 µM. 1.1% of 360,000 active. AID 651610, 2012;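 active = mean replicate inhibition score of at least 50 and every replicate individually at or above 50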;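 also: 0% = plate neutral controls and 100% = maraviroc near 300 nM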
GalR3 conf: GalR3 antagonist hit confirmation, cell-based, fluorescence, triplicate. shares compounds with GalR3 antag. HEK293 GalR3 CNG cAMP biosensor, membrane potential fluorescence; galR3 fused to GalR1 carboxy tail; challenged with forskolin and galanin at EC90. inhibition, % at 3 µM. 59% of 1,600 active. AID 652245, 2013;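 active = inhibition above the primary screen's cutoff, the mean inhibition of all screened compounds plus 3 SD, cut at about 13% in these data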;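 also: 0% = forskolin plus galanin and 100% = forskolin alone with DMSO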
CNG parental: nonspecific cAMP agonists in parental HEK-CNG cells, counter-screen for GalR3 antagonist project, cell-based, fluorescence, high throughput | shares compounds with GalR3 antag | HEK293-CNG parental cells, cAMP membrane potential fluorescence; normalised: DMSO wells 0%, forskolin wells 100% | activation, % at 3 µM | 10% of 1,600 active; in the data active = activation above about 1.3%
Numbers without * were called inactive; nt = no result shown; [ ] = another dose, or the depositor's remark.

SMILES	COUP-TFII inh	Gli-Sufu antag	GalR3 antag	aDG glyco up	Env fusion inh	GalR3 conf	CNG parental
CCCn1c(SCc2ccc(Cl)cc2)nc2c1c(=O)[nH]c(=O)n2C	-7	9	14*	1	nt	32*	1.3*
C/C=C/c1cnc2c(c1)C(=O)N([C@@H](C)CO)C[C@@H](C)[C@@H](CN(C)Cc1ccncc1)O2	nt	nt	nt	nt	-11[16.7 µM]	nt	nt
COc1ccc(C(=O)NCC(=O)OCC(=O)c2ccc3c(c2)NC(=O)CO3)cc1OC	5	4	72*	0	0	-2	0
Cc1ccc(S(=O)(=O)N2C[C@H]3[C@H]4C(=O)N(c5ccccc5)C(=O)[C@H]4CC(=O)[C@H]3[C@@H]2c2ccc(Cl)cc2)cc1	-10	nt	1	0	nt	nt	nt
CC(=O)c1cccc(NC(=O)c2ccc(CN3CCc4ccccc4C3)cc2)c1	19	43	-12	0	18	nt	nt
CC=Cc1ccc2n(c1=O)C[C@@H]1[C@@H](CO)[C@H](C(=O)N[C@@H](C)c3ccccc3)N(C(=O)c3cnccn3)[C@H]21 (mixture of isomers)	nt	nt	nt	nt	2[16.7 µM]	nt	nt
CCC(C)(C)n1nnnc1CN(Cc1cc2cc(OC)c(OC)cc2[nH]c1=O)C1CCCC1	-16	-8	18*	0	nt	2	0
CC1(CSc2ccccc2)CC(=O)N1 (configuration not stated)	-32	nt	21*	0	4	29*	0
CCOC(=O)C(=Cc1ccc(OCc2ccc([N+](=O)[O-])cc2)c(OC)c1)C(=O)OCC	-19	-27	nt	-1	nt	5	0
CNCC(=O)Nc1ccc(Cl)c(C(F)(F)F)c1	-10	-2	-3	0	2	nt	nt
COn1c(SCC(N)=O)nc2ccccc2c1=O	-2	10	-1	0	nt	nt	nt
CO[C@H]1CN(C)C(=O)c2cc(NS(C)(=O)=O)ccc2OC[C@H](C)N(Cc2nccs2)C[C@@H]1C	nt	nt	nt	nt	15[16.7 µM]	nt	nt
O=C(Cc1ccccc1)Nc1scc(-c2ccccc2)c1C(=O)N1CCOCC1	nt	3	nt	0	nt	nt	nt
COC(=O)c1c(-c2ccc(OC)cc2)sc2cc3c(cc12)OCO3	-38	-83	13*	0	-26	18*	0
Cc1cc(Br)cn2c(Cc3cccc(Cl)c3)c(-c3ccco3)nc12	10	nt	40*	0	0	41*	0
CCCc1cc(=O)oc2c3c(cc(OCC(=O)NCc4ccncc4)c12)OC(C)(C)CC3	16	13	15*	0	nt	7	0
CCNc1nc(SCC(=O)OC)nc(N2CCOCC2)n1	0	4	-6	0	-12	nt	nt
O=C(COC(=O)/C=C/c1ccco1)NCc1ccco1	1	-10	15*	0	-16	-1	0
COc1cccc(OCC(=O)Nc2ccncc2)c1	31	-1	-11	0	-7	nt	nt
CO[C@@H]1CN(C)C(=O)c2cc(NC(C)=O)ccc2OC[C@H](C)N(Cc2cccnc2)C[C@H]1C	nt	nt	nt	nt	-3[16.7 µM]	nt	nt
CC(C)C#Cc1cnc2c(c1)C(=O)N([C@H](C)CO)C[C@H](C)[C@@H](CN(C)C(=O)c1ccccc1F)O2	nt	nt	nt	nt	-19[16.7 µM]	nt	nt
Fc1cccc(-c2nnn3c2nc(Cl)c2ccccc23)c1	-20	8	14*	0	-73	6	3.8*
NS(=O)(=O)c1cccc(NC(=O)CN2CCc3ccccc32)c1	-14	-4	1	0	-6	nt	nt
O=[N+]([O-])c1cccc(C2=NCCC(c3ccccc3)O2)c1 (configuration not stated)	-55	-6	22*	0	-13	4	0
CCOC(=O)c1c(-c2ccccc2)csc1NC(=O)CSc1nc(C)cc(C)n1	13	13	-7	1	32	nt	nt
SMILES	COUP-TFII inh	Gli-Sufu antag	GalR3 antag	aDG glyco up	Env fusion inh	GalR3 conf	CNG parental
OCCC#Cc1ccc(CN2CCN(C3CCCCC3)C(CCO)C2)cc1 (configuration not stated)	-4	-14	13*	0	-9	0	0
COc1ccc(NC(=O)COc2ccc(-c3nn(C)c(=O)c4ccccc34)cc2)cc1	13	-4	-2	0	22	nt	nt
O=C(C[C@H]1C[C@H]2c3cc(NC(=O)c4ccc5c(c4)OCO5)ccc3O[C@H]2[C@@H](CO)O1)NCc1cccnc1	nt	nt	nt	nt	-7[16.7 µM]	nt	nt
CC12CCC(C/C1=N\N=C1\NC(=O)/C(=C\c3ccc(Cl)cc3)S1)C2(C)C (configuration not stated)	12	-7	17*	0	-12	-16	34*
COc1ccc(S(=O)(=O)N(C)C[C@@H]2Oc3ccc(NS(=O)(=O)c4cn(C)cn4)cc3C(=O)N([C@H](C)CO)C[C@H]2C)cc1	nt	nt	nt	nt	-3[16.7 µM]	nt	nt
COc1cc(NC(=O)c2cc(C)on2)cc(C(=O)Nc2cccc(C(F)(F)F)c2)c1	16	14	-5	0	13	5	0
O=C(c1cccnc1Cl)N1CCOCC1	4	-3	13*	0	-2	2	0
Cc1cc(NC(=O)COC(=O)C(Cc2ccccc2)NC(=O)c2ccco2)no1 (configuration not stated)	12	-5	13*	0	-56	14*	0
COCCN1Cc2cccc(C(=O)Nc3cc(OC)ccc3OC)c2C1=O	-6	-16	45*	0	-34	52*	0
COc1cc(C(=O)N/N=C/C2CC=CCC2)cc(OC)c1OC (configuration not stated)	-76	-17	13*	0	-62	1	0
C[C@H](CO)N1C[C@H](C)[C@@H](CN(C)Cc2ccncc2)OCCCC[C@H](C)Oc2ccc(NC(=O)CCC(F)(F)F)cc2C1=O	nt	nt	nt	nt	-9[16.7 µM]	nt	nt
C[C@@H]1CN([C@H](C)CO)C(=O)c2cc(NS(C)(=O)=O)ccc2O[C@@H](C)CCCCO[C@@H]1CN(C)Cc1ccccc1	nt	nt	nt	nt	-3[16.7 µM]	nt	nt
